Screening data: PubChem BioAssay, National Center for Advancing Translational Sciences (NCATS)
Shown are actives, neighbours in structure and some others; about 2.8% of the full set was active somewhere.
PI4K2A block – inhibitors of human PI4K2A | purified PI4K2A, ADP-Glo luminescence, 1 h; stronger effect = lower value | Q9BTU6 | hit rate 0.13% among 420,000 | activity change, negative = inhibition, % at 76.9 µM; in the data active = activity change below about -50%; inconclusive = mostly about -30% to -49%;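 note: -100% = wells without enzyme as full effect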
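PI4K2A activity was measured by ADP-Glo luminescence: enzyme (4 ug/mL stock) and phosphatidylinositol (1.2 mM stock) in Tris pH 7.5/MgCl2/EGTA/Triton X-100 buffer were reacted with ATP (300 microM stock) for one hour at ambient temperature.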
PI5P4K alpha inh – blocks human PI5P4K alpha kinase activity; P48426; PI5P4Kalpha enzyme, ADP-Glo luminescence, 60 min; stronger effect = lower value; max response, %; hit rate 1.2% among 330,000; AID 652105; active = max response of -50% or lower; inconclusive = between -30% and -50%; inactive = -30% or higher; note: value at the top dose of about 77 µM; % is set by controls: 0 for no effect and ±100 for the full control effect
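Controls without substrate or without enzyme flank wells where PI5P4Kalpha converts substrate using 5 microM ATP (final). Incubation lasts 60 minutes at room temperature; ADP formed is read by ADP-Glo luminescence.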
POLH inh – DNA polymerase eta (human) inhibition | Potency, µM (highest dose often 114 µM), for the others: at the highest dose activity change, negative = inhibition, usual class: inhibitors | hit rate 1.2% among 390,000 | AID 588591 | recombinant Pol eta, fluorescent DNA replication assay; note: potency is the fitted concentration of half-maximal effect; % is set by controls: 0 for no effect and ±100 for the full control effect
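Pol eta (10 nM) was preincubated with compounds for 15 min at room temperature, after which fluorescent replication substrate (50 nM final) was added to start the reaction. Fluorescence was read kinetically at 0 and 10 min.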
POLB inh – blocks human DNA polymerase beta activity | P06746 | Pol beta primer extension/strand displacement, fluorescence kinetic | Potency, µM (titrated, usually from 114 µM), inactives show at the top dose activity change, negative = inhibition, most hits filed as inhibitors | hit rate 1.3% among 340,000 | AID 485314; note: potency is the fitted concentration of half-maximal effect; % is set by controls: 0 for no effect and ±100 for the full control effect
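Pol beta (10 nM) and compounds were preincubated 15 min at room temperature, then 50 nM substrate (final) started primer extension/strand displacement. Reads were taken at 0 and 10 min; concentration-response data were fitted to a four-parameter Hill equation.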
Pol iota inh – blocks human DNA polymerase iota activity. Q9UNA4. Pol iota fluorescent replication assay, 10 min. Potency, µM (top dose mostly 115 µM), for the others: at the top dose activity, negative = inhibition, usual class: inhibitors. hit rate 1% among 390,000. AID 588590; note: potency is the fitted concentration of half-maximal effect
Target sequence (Q9UNA4 whole entry, looked up): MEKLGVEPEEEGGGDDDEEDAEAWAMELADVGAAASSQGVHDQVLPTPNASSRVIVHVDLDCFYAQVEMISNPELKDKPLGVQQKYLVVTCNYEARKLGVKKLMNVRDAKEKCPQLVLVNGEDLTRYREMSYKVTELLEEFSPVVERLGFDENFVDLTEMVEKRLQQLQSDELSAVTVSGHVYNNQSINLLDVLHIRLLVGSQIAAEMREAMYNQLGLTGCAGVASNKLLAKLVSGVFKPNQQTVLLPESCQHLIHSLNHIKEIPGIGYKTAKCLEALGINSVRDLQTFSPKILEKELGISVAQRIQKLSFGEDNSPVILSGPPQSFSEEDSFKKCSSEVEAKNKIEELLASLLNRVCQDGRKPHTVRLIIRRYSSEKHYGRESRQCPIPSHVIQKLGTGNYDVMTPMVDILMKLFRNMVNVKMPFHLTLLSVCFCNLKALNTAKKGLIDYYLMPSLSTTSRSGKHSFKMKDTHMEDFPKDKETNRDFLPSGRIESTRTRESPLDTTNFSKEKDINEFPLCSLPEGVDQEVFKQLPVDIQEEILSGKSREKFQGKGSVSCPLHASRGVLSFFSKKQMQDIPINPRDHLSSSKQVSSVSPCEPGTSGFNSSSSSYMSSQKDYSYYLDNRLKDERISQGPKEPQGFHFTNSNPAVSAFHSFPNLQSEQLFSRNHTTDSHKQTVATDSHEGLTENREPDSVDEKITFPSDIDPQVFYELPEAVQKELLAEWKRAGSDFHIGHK
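Fluorescent replication assay read twice, at 0 min and 10 min after adding 50 nM (final) substrate. Enzyme (10 nM) and compounds were first incubated 15 min at room temperature; enzyme-free buffer wells were negative controls.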
POLK inh – blocks human DNA polymerase kappa activity; hit rate 0.53% among 400,000; AID 588579; purified Pol kappa, fluorescent DNA synthesis assay, 10 min; Potency, µM (top dose mostly 107 µM), for inactives: at the highest dose activity, negative = inhibition, hits mostly inhibitors; Q9UBT6; note: potency is the fitted concentration of half-maximal effect; % is set by controls: 0 for no effect and ±100 for the full control effect
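Kinetic fluorescence screen: compound preincubated 15 min RT with 10 nM enzyme; 50 nM substrate (final) initiates; reads at 0/10 min.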
Starred values were filed as active, the others as inactive; ? = inconclusive; nt = no result given; [ ] = another dose, or the depositor's remark. Unless noted, calls come from the whole dose curve; as a rule, active = well fitted inhibition curve with a large enough effect; inconclusive = small, poorly fitted or top-dose-only effect, or another doubt; inactive = no such curve, though single readings can be large or run the other way.

SMILES	PI4K2A block	PI5P4K alpha inh	POLH inh	POLB inh	Pol iota inh	POLK inh
COc1ccc(OC)c(-c2cc(C(=O)Nc3c(C)nn(Cc4ccc(Cl)cc4)c3C)no2)c1	0.9	nt	-10.1%	24.7%	-5.5%	-24.0%
Cc1ccc2c(C)c(C(=O)N(Cc3ccc(Cl)cc3)C3CCS(=O)(=O)C3)oc2c1 (stereo not drawn)	-1.3	nt	-19.2%	-23.0%	-11.9%	-5.9%
Cc1ccc(S(=O)(=O)N2CCc3cc(C(=O)N(C)Cc4ccccc4)ccc32)cc1	-3.4	nt	-25.2%	2.4%	?	-23.1%
O=C(OCC1OC(n2ncc(=O)[nH]c2=O)C(OC(=O)c2ccccc2)C1OC(=O)c1ccccc1)c1ccccc1 (stereo not drawn)	3.5	-3.5	89.1µM*	?	?	?
CCCCCNC(=O)C(c1ccc(C(F)(F)F)cc1)n1c(=O)c(-c2ccco2)nc2ccccc21 (stereo not drawn)	-3.9	-60.2*	nt	nt	nt	nt
Cn1c(=O)oc2cc(S(=O)(=O)Nc3ccc(C(=O)O)cc3)ccc21	2.4	-11.1	89.1µM*	?	?	-19.4%
Cc1[nH]c2ccccc2c1/C=C/c1nc2ccccc2c(=O)[nH]1	-7.6	-63.3*	-18.3%	-1.4%	?	-16.4%
Cc1cc(C)c2c(c1)N[C@H](c1cccs1)[C@@H]1CCO[C@H]21	16.1	-3.5	-9.5%	21.9%	49.7%	2.6%
COc1cccc(Cn2c(=O)c(-c3cc(F)cc(F)c3)nc3cnc(N(C)C)nc32)c1	nt	nt	nt	nt	nt	-2.8%[60.1 µM]
N#CCc1nc2ccc(S(=O)(=O)N3CCOCC3)cc2s1	-2.9	-63.6*	-6.9%	0.8%	?	-17.3%
CCN(CC)S(=O)(=O)c1cccc2cc(C(=O)O)c(O)cc12	-5.6	-67.1*	-5.9%	39.5%	?	2.2%
Cc1cc(C)cc(-n2c3nc4ccccc4nc3c3c(=O)n(Cc4ccco4)cnc32)c1	-3.6	-29.3	?	35.5µM*	2.5%	-11.1%
Cn1nc(-c2ccc(OCC(=O)Nc3ccccc3)cc2)c2ccccc2c1=O	-2.1	-4.9	7.0%	-20.7%	5.2%	-7.9%
Cc1nc(SCC(=O)Nc2ccc(OCc3ccccc3)cc2)n[nH]1	-15.6	-7.0	-20.9%	43.2%	-1.8%	-0.5%
CN(C)C(=O)c1cccc(-c2cnc3c(NC=O)cc(-c4ccccc4N(C)C)cn23)c1	-6.0	?	nt	nt	nt	nt
Cc1cc(NC(=O)CSCC(=O)N(c2ccc(F)cc2)C(C(=O)NC2CCCCC2)c2ccc(O)c(O)c2)no1 (stereo not drawn)	1.1	-12.2	?	20µM*	?	-19.5%
COc1ccc(-c2ccc(C(c3c(C)[nH][nH]c3=O)c3c(C)[nH][nH]c3=O)o2)c([N+](=O)[O-])c1	?	-1.9	-16.6%	?	11.2µM*	-17.0%
Cc1cccc(OCC(=O)Nc2ccc(NC(=O)c3ccccc3)cc2)c1	2.4	3.7	-11.3%	21.9%	31.9%	-6.3%
S=c1[nH]nc(COc2ccccc2)n1/N=C/C=C/c1ccco1	-8.7	-52.2*	28.2µM*	20µM*	?	?
CCOC(=O)NC(=O)CSc1nc2ccccc2[nH]1	1.0	2.4	-9.1%	50.1µM*	26.9%	5.4%
CCN(CC)c1ccc(NC(=O)Nc2ccc(C(C)=O)cc2)cc1	-0.8	-9.6	-1.1%	?	2.5%	-19.3%
O=C(CSc1nnc(CNC(=O)c2ccccc2)o1)NCc1ccco1	0.4	-7.4	7.8%	0.0%	-22.1%	-11.0%
O=c1c2cc([N+](=O)[O-])cc([N+](=O)[O-])c2[nH]n1-c1ccccc1	?	-97.7*	?	-7.5%	?	-10.7%
O=C(Nc1ccc2nn(-c3ccccc3)nc2c1)c1cc2ccccc2o1	-1.5	nt	-2.4%	-1.1%	?	-18.8%
CN(C)S(=O)(=O)c1ccc(C(=O)NCc2ccco2)cc1	-1.9	2.7	-12.5%	1.1%	56.0%	-9.1%
SMILES	PI4K2A block	PI5P4K alpha inh	POLH inh	POLB inh	Pol iota inh	POLK inh
CCCCCC/C(C)=C1/SC(=S)NC1=O	0.7	-71.2*	-17.6%	5.6%	?	-6.8%
NN1C(=O)/C(=C2/Sc3ccccc3N2CCCS(=O)(=O)O)SC1=S	-25.0	?	50.1µM*	22.4µM*	?	-34.8%
O=C(N/N=C/c1coc2ccccc2c1=O)c1cc(O)cc(O)c1	-4.7	-54.0*	-13.2%	22.4%	-1.4%	3.4%
COc1ccccc1N1CCN(C(=O)C(C)CS(=O)(=O)c2ccc3c(c2)NC(=O)CS3)CC1 (stereo not drawn)	2.4	-11.4	-8.8%	8.91µM*	9.6%	-4.1%
COc1cccc(/C=N\N2CCN(c3ccc(C)cc3)CC2)c1O	-4.8	nt	nt	nt	nt	nt
COc1cc2c(O)cc(C(=O)O)c(-c3cc(OC)c(OC)c(OC)c3)c2cc1OC	-2.4	-0.4	89.1µM*	nt	?	8.4%
Cc1ccc(-c2ccc(=O)n(CC(=O)N3CCN(c4cccc(C)c4)C(C)C3)n2)cc1 (stereo not drawn)	-0.3	nt	-18.0%	4.4%	79.4µM*	-11.7%
NS(=O)(=O)c1ccc(-c2ccc(/C=C3\C(=O)Nc4cc(Cl)ccc43)o2)cc1	?	?	?	?	?	-18.7%
Cc1cc2c(cc1Cl)N(C(=O)Nc1ccc(Oc3cccnc3C)nc1)CC2	-14.5	nt	nt	nt	nt	-8.4%[60.1 µM]
C/C(=N\NC(=O)c1ccc(NS(=O)(=O)c2cccs2)cc1)c1ccc(Cl)cc1	-0.5	-58.7*	2.6%	-0.3%	2.5%	-4.1%
COc1cccc(S(=O)(=O)N(C)C[C@H]2Oc3cc(Br)ccc3S(=O)(=O)N([C@@H](C)CO)C[C@H]2C)c1	-7.7	10.1	-17.8%	nt	nt	nt
CN(C)C=Nc1c(I)cc(I)c(CCC(=O)O)c1I	nt	nt	nt	nt	nt	6.9%[19.4 µM]
O=C1c2ccccc2C(=O)C2OC12 (stereo not drawn)	nt	nt	nt	70.8µM*	nt	nt
COc1ccccc1N(/N=C1\Sc2ccccc2C1=O)C(C)=O	-1.7	4.7	89.1µM*	2.4%	?	1.6%
Cn1nnnc1SCCNCc1ccccc1OCc1ccccc1	2.4	-2.5	-6.4%	28.2µM*	14.1%	2.9%
CCOc1ccc(NC(=O)c2c(NC(=O)c3ccco3)sc3c2CCC(C(C)(C)C)C3)cc1 (stereo not drawn)	-5.3	nt	-0.7%	13.1%	-3.8%	-5.6%
CCN1/C(=C/c2ccc3cccc(C)c3[n+]2CC)Sc2ccccc21	-0.9	nt	-16.9%	50.1µM*	?	-9.9%
CCOCCCNC1=C(Cl)C(=O)c2ccccc2C1=O	-26.6	-93.4*	?	18.0%	?	-23.1%
COc1cc(/C=N/NC(=O)Cc2ccc(Br)cc2)cc(OC)c1O	1.7	-5.4	-15.5%	22.4µM*	60.8%	-12.6%
CC(=O)N1CCc2cc(S(=O)(=O)CCC(=O)NCc3cccs3)ccc21	9.5	-4.7	7.4%	12.8%	5.9%	-3.6%
